This is part of a sample that, as a whole, favours compounds with a hit. Of some 83,000 tested, about 20% had one in any assay.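 Growth was measured after 48 h exposure to one concentration of compound in 96-well plates. Values under 10 count as active.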 The source made the active and inactive calls.

The test concerns CAKI-1 renal. As to the kind of experiment: NCI-60 one-dose screen, 48 h (100 = growth as untreated, 0 = no growth, -100 = all killed). The conditions noted are these: 10 µM unless noted.
As for `CC(=O)OC[C@]12CC[C@@H]([C@@H](C)c3nnc(-c4ccncc4)o3)[C@@H]1[C@H]1CC[C@@H]3[C@@]4(C)CC[C@H](OC(C)=O)C(C)(C)[C@@H]4CC[C@@]3(C)[C@]1(C)CC2`, the growth was 64.4% (inactive).

For `CN(Cc1ccccc1)c1nc(Cl)c(C2CC(c3ccccc3)=NN2c2ccccc2)s1` (stereo not given), the growth was 68.7% (inactive).

Turning to `CSc1nc(C)c([N+](=O)[O-])c(N)n1`, the growth was 98.4% (inactive).

On to `CN1CCN(Cc2ccc(NC(=O)c3cncc(C#Cc4cnc(N)c5ccc(F)cc45)c3)cc2C(F)(F)F)CC1`, for which the growth was 19.7% (inactive).

For the compound `CN1CCN(C(=O)[C@@]2(C)CC[C@]3(C)CC[C@]4(C)C(=CC[C@@H]5[C@@]6(C)CCC(=O)NC(C)(C)[C@@H]6CC[C@]54C)[C@@H]3C2)CC1`, the growth is 42.5% (inactive).

On to `COc1ccc(/C=C2\CN(C(=O)C(Cl)Cl)C/C(=C\c3ccc(OC)cc3)C2=O)cc1`, for which the growth was -18.9% (active).

`O=C(NNc1cnccn1)c1nc2cc(F)ccc2n2cccc12`: the growth is 7.11% (active).

Consider `COc1cc(/C=C2\CN(S(=O)(=O)c3ccccc3)C/C(=C\c3cc(CN4CCCCC4)c(O)c(OC)c3)C2=O)cc(CN2CCCCC2)c1O`, for which the growth was -89.2% (active).

As for `COc1ccc(/C=C/C(c2cc(OC)c(OC)c(OC)c2)n2ccnc2)cc1O` (stereo not given), the growth is 60.2% (inactive).

On to `C/C=C(/C)n1cnc2c(Nc3ccccn3)nc(Cl)nc21`, for which the growth was 94.2% (inactive).

For the compound `Oc1ccc(/C=C/c2ccc(O)cc2)cc1`, the growth is 78.7% (inactive).

On to `C#CCOc1cccc(-c2ncnc3cc(NC(=O)C=C)ccc23)c1`, for which the growth is 15.9% (inactive).

As for `CCOC(=O)c1nn(CC(O)c2ccccc2)c(NC(=O)Nc2cccc(F)c2)c1C` (stereo not given), the growth is 101% (inactive).

With `O=C(N/N=C\c1ccccc1S(=O)(=O)O)N/N=C/c1ccccc1S(=O)(=O)O`, the growth was 88.7% (inactive).

Regarding `CC[C@]12C=CCN3CC[C@@]4(c5ccc(OC)cc5N(C)[C@H]4[C@@](O)(C(=O)OC)[C@@H]1OC(=O)CCC[P+](c1ccccc1)(c1ccccc1)c1ccccc1)[C@@H]32`, the growth was 52.2% (inactive).

Turning to `CCCn1nc(C(=O)N(C)Cc2ccccc2)c2c1CCC(N1CCc3ccccc31)C2` (stereo not given), the growth was 86.7% (inactive).

Consider `C=C1C(=O)O[C@H]2[C@H]1CC/C(COC(=O)/C=C\C(=O)NCc1ccc(Cn3c(=O)sn(CCCl)c3=O)cc1)=C\CC[C@@]1(C)O[C@@H]21`, for which the growth is 47.9% (inactive).

Turning to `COC(=O)c1ccc(NC(=O)Nc2ccc(C(=O)OC)cc2)cc1`, the growth is 124% (inactive).

With `O=C(O)c1cn(C2CC2)c2cc(N3CCN(C(=O)Nc4nc(-c5ccc(Br)cc5)cs4)CC3)c(F)cc2c1=O`, the growth is 42.4% (inactive).

For the compound `NC(=O)c1c(NC(=O)c2cccc(C(F)(F)F)c2)sc2c1CCC(=O)C2`, the growth is -55% (active).

Take `CC1=C(C(=O)Nc2ccccc2)C(c2ccc3c(c2)OCO3)NC(=S)N1` (stereo not given): the growth is 97.1% (inactive).

As to `NS(=O)(=O)c1ccc(-c2cc(-c3nnc(SCC(=O)Nc4ccc(C(=O)/C=C/c5ccc(Cl)cc5)cc4)n3-c3ccccc3)c3ccccc3n2)cc1`, the growth is 77.1% (inactive).

In the case of `COC(=O)c1cc(Br)ccc1O`, the growth is 101% (inactive).

As to `C=C1C(=O)O[C@H]2[C@H]1CC/C(COC(=O)/C=C/C(=O)OC/C1=C/CC[C@@]3(C)O[C@H]3[C@H]3OC(=O)C(=C)[C@@H]3CC1)=C\CC[C@@]1(C)O[C@@H]21`, the growth was 63.3% (inactive).

For `CNC1=CC(=O)c2c(C(=O)OC)c(C)[n+]([O-])c(C)c2C1=O`, the growth was 74.4% (inactive).

For `O=C(Nc1ncccc1OCc1ccccc1)NC1CCCCCC1`, the growth was 86.7% (inactive).

For the compound `O=C1/C(=C\c2cccc3nccnc23)SC(=S)N1CCc1ccc(O)cc1`, the growth was 79.1% (inactive).

Regarding `O=C1/C=C/[C@@H](O)[C@@H]2C[C@@H](O)C[C@H]2/C=C/CCC[C@@H](O)CCO1`, the growth is 83.7% (inactive).

On to `Cc1ccc(CNc2c3ccccc3nc3ccccc23)cc1`, for which the growth was 18.6% (inactive).

With `Cc1ccnc(Nc2ccc([N+](=O)[O-])c(NCCN3CCOCC3)n2)c1`, the growth was 65.6% (inactive).

`CSc1nn2c(-c3ccc4ccccc4c3)ccnc2c1C#N`: the growth is 22.4% (inactive).

Consider `COc1cc2nc3sc(C(=O)Nc4ccc(C(=O)OC(C)C)cc4)c(C(=O)Nc4ccc(Cl)cc4C)n3c(=O)c2cc1OC`, for which the growth was 42.7% (inactive).

For the compound `COC(=O)/C=C1/SC(=Nc2ccc([N+](=O)[O-])cc2)N(CCc2c[nH]c3ccc(O)cc23)C1=O`, the growth is 71.4% (inactive).

For the compound `O=S1(=O)C=C(c2ccccc2)C(c2ccccc2)=C1`, the growth is -15.6% (active).

Consider `O=C(O)COc1ccc(Cl)c(Cl)c1`, for which the growth was 107% (inactive).

Consider `O=C1/C(=C/c2ccccn2)NC(=S)N1c1ccccc1Cl`, for which the growth was 66% (inactive).

Regarding `CCS/C(Nc1ccccc1)=C(\C#N)C(=O)Nc1ccc(OC)cc1`, the growth is 40.4% (inactive).

Consider `COc1ccc(C(=O)N2c3ccccc3Sc3ccccc32)c(C(F)(F)F)c1`, for which the growth is 31.8% (inactive).

Take `Cc1ccc(-c2csc(NC(=O)c3ccccc3CN3C(=O)c4ccccc4C3=O)n2)cc1`: the growth was 86.6% (inactive).

For `CNC(=O)c1cc(Oc2cccc3nc(NC(=O)Nc4cc(C(F)(F)F)ccc4Cl)ccc23)ccn1`, the growth is 85.8% (inactive).

These data come from PubChem BioAssay (NCI).
